The campaign covered roughly 16,000 compounds. About 5,700 (36%) were called active. Inconclusive results (about 24%) are left out. The call rests on the fitted dose curve; in most records, active means well fitted curve in the direction sought with a large enough effect; inconclusive means small, poorly fitted or top-dose-only effect, or effect the other way; inactive means no such curve, though single readings can be large or run the other way. Some of the results follow. Square brackets hold non-standard residues; d marks the D form. Peptide text beside a SMILES is read from it. Ac5c = NC1(C(=O)O)CCCC1
molecular target: Cytochrome P450 1A2 (Homo sapiens) (UniProt P05177); assay: Cytochrome panel assay with activity outcomes; details: recombinant CYP, pro-luciferin dealkylation, luminescence, p450-cyp1a2; series mostly up to 57.1 µM
On the % scale 0 is the no-effect control and ±100 the full control effect.

Chain of Cytochrome P450 1A2 (Homo sapiens) (P05177 whole entry, looked up): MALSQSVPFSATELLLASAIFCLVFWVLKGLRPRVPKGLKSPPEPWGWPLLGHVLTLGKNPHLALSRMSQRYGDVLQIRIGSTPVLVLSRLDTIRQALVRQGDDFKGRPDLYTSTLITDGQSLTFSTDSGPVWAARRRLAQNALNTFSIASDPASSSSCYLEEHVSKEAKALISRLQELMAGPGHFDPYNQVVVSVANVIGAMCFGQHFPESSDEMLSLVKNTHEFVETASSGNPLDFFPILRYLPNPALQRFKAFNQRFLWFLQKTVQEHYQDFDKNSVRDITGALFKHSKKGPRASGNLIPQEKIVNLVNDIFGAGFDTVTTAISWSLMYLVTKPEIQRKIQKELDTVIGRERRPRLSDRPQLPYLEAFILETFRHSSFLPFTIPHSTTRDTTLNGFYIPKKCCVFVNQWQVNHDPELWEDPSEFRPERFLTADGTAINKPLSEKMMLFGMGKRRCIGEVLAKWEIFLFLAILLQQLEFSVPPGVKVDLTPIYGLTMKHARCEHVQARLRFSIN

Row | Structure (SMILES) | activity, negative = inhibition | AC50
1 | c1ccc2cc(NCNc3ccc4ccccc4c3)ccc2c1 |  | 0.631 µM (active)
2 | O=C(O)c1cc(N=Cc2ccccc2O)cc(C(=O)O)c1 | -12.6% [at 11.4 µM] (inactive) | 
3 | Cc1cc(OC(=O)c2cc(F)c(F)cc2Cl)nc(C)n1 |  | inactive
4 | COc1cc(NCCC(=O)O)c2ncccc2c1 | -18.1% [at 11.4 µM] (inactive) | 
5 | O=C(CN1C(=O)c2ccccc2C1=O)NC1(C(=O)O)CCCC1 | -2.12% [at 2.29 µM] (inactive) | 
6 | Nc1nc(Sc2ccc([N+](=O)[O-])c3nonc23)c2[nH]cnc2n1 | -26.1% [at 2.29 µM] (inactive) | 
7 | CC(C)(C)C(=O)Nc1cccc(-c2nc3ccccc3c(=O)o2)c1 |  | 11.2 µM (active)
8 | CN(C)Cc1ccccc1-c1nccc(Nc2ccc(F)cc2)n1 |  | 3.16 µM (active)
9 | CCc1ccc(C(C(=O)NCc2ccc(OC)cc2)N(CCOC)C(=O)Cc2cccs2)cc1 (stereo not given) |  | inactive
10 | O=c1c(-c2ccccc2)nc2cncnc2n1C1CC1 |  | 2 µM (active)
11 | CC(C)CO[C@H](c1ccc2c(c1)OCO2)[C@H](C)Br |  | 0.631 µM (active)
12 | Cn1c(SC2CCCCC2=O)nnc1-c1ccncc1 (stereo not given) |  | inactive
13 | COC(=O)C/C=C\[C@H](C)[C@@H](OC)c1ccccc1Br | -0.474% [at 11.4 µM] (inactive) | 
14 | c1ccc(-c2nnc(SCc3nc4ccccc4[nH]3)n2Cc2ccco2)cc1 |  | 14.1 µM (active)
15 | CC(=O)OCC1=C(C(=O)O)N2C(=O)[C@@H](NC(=O)Cc3cccs3)[C@@H]2SC1 |  | inactive
16 | CCCc1cc(=O)[nH]c(=S)[nH]1 |  | inactive
17 | O=c1cc(-c2ccccc2)[nH]n1-c1ccc([N+](=O)[O-])cc1 |  | 22.4 µM (active)
18 | OCCN1CCN(CCC=C2c3ccccc3Sc3ccc(Cl)cc32)CC1 |  | 15.8 µM (active)
19 | Cn1c(=O)c2c(-c3cccc(F)c3)c3c(nc2n(C)c1=O)-c1ccccc1C3O (stereo not given) |  | inactive
20 | CC(=O)N1CCC2(CCCN(C(=O)Nc3cccc(F)c3)C2)CC1 |  | inactive
21 | COc1ccc(-c2cc(C(F)(F)F)nc(N3CCOCC3)n2)cc1OC |  | 0.501 µM (active)
22 | COc1ccc(Oc2ncc3nc(C)c(=O)n(Cc4cccs4)c3n2)cc1 |  | 10 µM (active)
23 | O=C(CNCCO)N1CCc2ccccc21 |  | inactive
24 | COc1ccc(-c2cc(C3CCN(c4ccc(C(C)=O)cc4[N+](=O)[O-])CC3)[nH]n2)cc1 |  | 7.08 µM (active)
25 | Cc1sc(NC(=O)c2ccco2)c(C(c2cccnc2)N2CCCC2)c1C (stereo not given) |  | 14.1 µM (active)

Row | Structure (SMILES) | activity, negative = inhibition | AC50
26 | C[C@H](O)C(=O)C1=Nc2c(nc(N)[nH]c2=O)NC1 |  | inactive
27 | COc1ccc(C(=O)CN2C(=O)NC(C)(c3ccccc3)C2=O)cc1OC (stereo not given) |  | inactive
28 | CCOC(=O)c1cc(-c2ccc(Cl)cc2)nc2c1c(C)nn2CCC#N |  | 0.891 µM (active)
29 | CC(C)C[C@@H](N)C(=O)Nc1ccc2ccccc2c1 |  | 1.58 µM (active)
30 | CCCc1nn2c(=O)c(C(c3ccc(C)cc3)c3c(O)nc4sc(CCC)nn4c3=O)c(O)nc2s1 |  | inactive
31 | Cc1ccc(S(=O)(=O)O/N=C2/CCCc3occc32)cc1 |  | inactive
32 | S=C1N[C@H](c2ccccc2)N[C@H](c2ccccc2)S1 |  | 3.16 µM (active)
33 | CC(C)C(=O)N[C@H]1CCCN1C(=O)/C=C\c1ccccc1 | 1.37% [at 11.4 µM] (inactive) | 
34 | CO[C@@H]1COC(=O)C/C=C\[C@@H](C)[C@H](OC)COC(=O)[C@H](COCc2ccccc2)NC(=O)C/C=C\[C@H]1C | -0.402% [at 11.4 µM] (inactive) | 
35 | CC(=O)NS(=O)(=O)c1ccc(N)cc1 |  | inactive
36 | CC1CCN(CC(=O)Nc2cccc([N+](=O)[O-])c2)CC1 |  | inactive
37 | COc1ccc(NC(=O)CSc2nnc(C3CC3)n2-c2ccccc2)cc1 |  | inactive
38 | CCCNC(=O)Cn1cnc2sc(C(=O)Nc3ccc4c(c3)OCO4)c(C)c2c1=O |  | inactive
39 | C=CCn1c(COc2ccccc2)nnc1SCC(=O)N/N=C/c1ccc(C)cc1 |  | 3.55 µM (active)
40 | O=C(N/N=C/c1c[nH]c2ccc(Br)cc12)c1ccn(Cc2ccc(Cl)cc2)n1 |  | 3.16 µM (active)
41 | CN(C)c1ccc(/C=C2/C(=O)N(c3ccc([N+](=O)[O-])cc3)N=C2N2CCOCC2)cc1 |  | inactive
42 | COc1ccccc1CN1CCC2(CC1)CCN(C(C)=O)CC2 |  | inactive
43 | CO[C@@H]1COC(=O)C/C=C\[C@H](C)COC(=O)[C@H](Cc2ccccc2)NC(=O)C/C=C\[C@H]1C | 4.04% [at 11.4 µM] (inactive) | 
44 | N#C[C@@H](N=Nc1ccccc1C(=O)O)C(N)=O | -8.23% [at 11.4 µM] (inactive) | 
45 | CC1CCN(C(=O)CN(C)S(=O)(=O)c2cccc3nsnc23)CC1 |  | inactive
46 | CC(C)c1nnc(NC(=O)CCC(=O)N2CCN(c3ccccn3)CC2)s1 |  | inactive
47 | CCCSc1nc(NCc2ccco2)c2c3c(sc2n1)COC(C)(C)C3 |  | 0.794 µM (active)
48 | O=C1CCCc2ccccc2N1Cc1ccccc1Cl |  | 14.1 µM (active)
49 | Cc1cc(C2C(C#N)=C(N)OC3=C2C(=O)CC(C)(C)C3)c(C)s1 (stereo not given) |  | inactive
50 | Cc1nn(C(=O)CN2C(=O)c3ccccc3C2=O)c(C)c1Br |  | inactive

Row | Structure (SMILES) | activity, negative = inhibition | AC50
51 | COc1ccccc1CNc1ccnc(-c2cccc(C#N)c2)n1 |  | 0.794 µM (active)
52 | O=C(Nc1ccccc1)N1CCC2(CC1)CCN(C(=O)c1csnn1)CC2 |  | inactive
53 | CCN1CCN(C(=O)N[C@H](C(=O)N[C@@H]2C(=O)N3C(C(=O)O)=C(CSc4nnnn4C)CS[C@@H]23)c2ccc(O)cc2)C(=O)C1=O | -9.57% [at 25.6 µM] (inactive) | 
54 | CCC1(C)Nc2ccccc2C(=O)N1O (stereo not given) |  | inactive
55 | O=C(Cn1nnc2ccccc21)N1CCCCC1 |  | inactive
56 | CC(=O)c1ccc(NC(=O)C2(c3ccccc3)CCOCC2)cc1 |  | inactive
57 | CC(=O)Nc1ccc(S(=O)(=O)NC(CC(=O)NCCCN2CCOCC2)C(C)C)cc1 (stereo not given) |  | inactive
58 | COCOc1cc(OC)ccc1C(=O)/C=C\c1ccc2c(c1)OCO2 | -3.69% [at 11.4 µM] (inactive) | 
59 | C=CCSc1nc2ccccc2c(=O)n1Cc1ccco1 |  | 0.0251 µM (active)
60 | Nc1nc2n[nH]nc2c(=O)[nH]1 |  | inactive
61 | CCCc1c(-c2ccc(O)cc2)nn(-c2ccc(O)cc2)c1-c1ccc(O)cc1 |  | 20 µM (active)
62 | CCOC(=O)c1nnn(-c2nonc2N)c1-c1ccc(C)cc1 |  | 0.891 µM (active)
63 | CCn1cc(C(=O)O)c(=O)c2cnc(N3CCNCC3)nc21 |  | inactive
64 | COc1ccc2[nH]c(-c3ccccc3)c(CCNC(C)=O)c2c1 |  | 1.26 µM (active)
65 | C=CCSc1nnc(-c2cc3c(-c4ccccc4)nn(C)c3s2)n1C |  | 0.282 µM (active)
66 | O=C(Nc1ccc(Cl)c(Cl)c1)N1CCC(N2CCCCC2)CC1 |  | inactive
67 | COc1ccc(C2/C(=C(/O)c3ccc(Cl)cc3)C(=O)C(=O)N2CCN2CCOCC2)c(OC)c1 (stereo not given) |  | inactive
68 | Cc1noc(NS(=O)(=O)c2cccc3c(N(C)C)cccc23)c1C |  | inactive
69 | NCC(=O)NC1(C(=O)O)CCCC1 (H-Gly-[Ac5c]-OH) | -5.18% [at 11.4 µM] (inactive) | 
70 | CCSc1ncc(/C=N/Nc2ccc(F)cc2)n1C |  | 2.82 µM (active)
71 | CC(C)=CCC/C(C)=C/CO/N=C1/C[C@@H](O)[C@@H](O)[C@@H]2[C@@H]3C(=O)N(C[C@@H]4CCCO4)C(=O)[C@H]3CC[C@H]12 | -0.0642% [at 11.4 µM] (inactive) | 
72 | COc1cccc(Cn2c(=O)c(-c3cccc(C#N)c3)nc3cnc(Nc4ccccc4)nc32)c1 |  | inactive
73 | CCOc1cc(CN2CCN(c3ccc(C(C)=O)cc3)CC2)ccc1OC |  | inactive
74 | C/C(=C\c1ccco1)C1C(C#N)=C(N)Oc2n[nH]c(-c3ccccc3)c21 (stereo not given) |  | 0.2 µM (active)
75 | S=c1[nH]nc(CCc2ccccc2)n1Cc1ccccc1 |  | 25.1 µM (active)

Row | Structure (SMILES) | activity, negative = inhibition | AC50
76 | Cc1cccc(-n2c(Cn3nc(C)c([N+](=O)[O-])c3C)n[nH]c2=S)c1 |  | inactive
77 | Nc1c2ccccc2nc2c(O)cccc12 |  | 6.31 µM (active)
78 | O=C(Nc1ccccc1C(=O)Nc1ccc2c(c1)OCO2)c1ccco1 |  | 8.91 µM (active)
79 | COc1ccc(/C=N/OCc2nc3c4c(ncn3n2)Oc2ccc3ccccc3c2C4c2ccccc2)cc1 (stereo not given) |  | inactive
80 | Cc1ccc(NC(=O)c2sccc2SCc2cccc(C(F)(F)F)c2)cc1 |  | 2.82 µM (active)
81 | O=C(COc1ccc(Cl)cc1)N(Cc1ccccc1)c1ccccn1 |  | 2.24 µM (active)
82 | N#Cc1c(NC(=O)C(F)(F)F)sc2c3c(=O)c4ccccc4c(=O)c=3oc3ccccc3c12 |  | 1 µM (active)
83 | CC(=O)N[C@H](c1ccccc1)[C@@]1(C)C[C@@H]1[C@@H](C)C(=O)Nc1ccc2ccccc2c1 |  | 15.8 µM (active)
84 | Cc1ccc(CSc2nc3c(c(SCC(=O)O)n2)CCCC3)cc1 |  | inactive
85 | CCCCN(CC)Cc1ccc(CNC(=O)Nc2ccc(OC)cc2OC)o1 |  | inactive
86 | COc1cccc(-c2[nH]nc3c2C(c2ccc(C)o2)C(C#N)=C(N)O3)c1 (stereo not given) |  | 1.58 µM (active)
87 | Cn1cccc1C(=O)N1CCC[C@@]2(CCN(C(c3ccccc3)c3ccccc3)C2)C1 |  | 20 µM (active)
88 | c1cc(CSSCc2ccncc2)ccn1 |  | 2 µM (active)
89 | Cc1oc(-c2ccccc2)cc1C(=O)Nc1ccc(N(C)C)cc1 |  | 1.41 µM (active)
90 | CC(C)c1cccc2nc3c(c([Si](C)(C)C)c12)Cn1c-3cccc1=O |  | 15.8 µM (active)
91 | O=C(Nc1nnc(COc2ccc(Cl)cc2)s1)c1ccc([N+](=O)[O-])cc1 |  | inactive
92 | COc1cccc(-c2nccc(NCc3cccs3)n2)c1 |  | 0.2 µM (active)
93 | CC(=O)c1cccc(NS(=O)(=O)c2ccc(N/C=C\C(=O)c3ccc(F)cc3)cc2)c1 |  | 10 µM (active)
94 | CO[C@H]1COC(=O)C/C=C\[C@@H](C)[C@H](OC)COC(=O)[C@H]2CCCN2C(=O)C/C=C\[C@@H]1C | 3.92% [at 11.4 µM] (inactive) | 
95 | Cn1ccnc1C[C@@](C)(O)c1ccccc1 | -14.2% [at 11.4 µM] (inactive) | 
96 | Cc1[nH]nc(-c2ccc(O)cc2O)c1-c1ccc(Cl)cc1 |  | 2.24 µM (active)
97 | CS(=O)(=O)Nc1cccc(-c2ccc3ncnc(NCc4cccs4)c3c2)c1 |  | 0.0794 µM (active)
98 | C/C(=N\NC(=S)Nc1cccc(C)c1)c1ccccc1 |  | 0.891 µM (active)
99 | COC(=O)CN1C(=O)S/C(=C/c2ccc(N3CCCCC3)o2)C1=O |  | 0.891 µM (active)
100 | COc1cccc(Cn2c(=O)c(-c3ccc(Cl)cc3)nc3cnc(OC)nc32)c1 |  | 3.98 µM (active)
